Measured values taken from PubChem BioAssay (NCI).
Compounds without any hit were thinned out: in the full panel of roughly 83,000, 20% have a hit.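 For each line, cells grew in 96-well plates with the test compound present at a single concentration for 48 hours.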 Values without a mark were called inactive. Calls of active or inactive are those of the source.

System: HCC-2998 colon
Test: NCI-60 one-dose screen, 48 h (100 = growth as untreated, 0 = no growth, -100 = all killed)
Details: 10 µM unless noted
Protocol: Growth inhibition of the HCC-2998 human tumor cell line is measured as a screen for anti-cancer activity. Cells are grown in 96 well plates and exposed to the test compound for 48 hours. Compounds are tested at a single concentration, which is 10^-5 M for most compounds. The reported endpoint is percent growth (GI% or GIPRCNT), where numbers from 0 - 100% represent growth inhibition, and numbers from -100% - 0 represent cell death. For example, a value of 40 represents 60% growth inhibition. A value of 0 means no net growth occurred over the course of the experiment. A value of -40 indicates 40% of cells at the beginning of the experiment died by the end of the experiment. A value of -100 means all cells are dead at the end of the experiment.
NCI-60 Human Tumor Cell Lines Screen was performed using the standard one-dose NCI protocol, which is described in more detail at https://dtp.cancer.gov/discovery_development/nci-60/default.htm.
Compounds with GIPRCNT values below 10 were considered active. Activity score was based on GIPRCNT using the following formula: […]
Score is 0 for GIPRCNT values of 100 or above, 50 for GIPRCNT values of 0, and 100 for GIPRCNT values of -100.

Structure (SMILES)	growth
N=c1n(Cc2ccccc2)c(N)cc(=O)n1Cc1ccccc1	67.4%
CCCCCCCCCCCCCCC(C(=O)OCC)C(=O)OCC	106%
CN1CCN(Cc2ccc(NC(=O)c3cncc(C#Cc4ccc(N)nc4)c3)cc2C(F)(F)F)CC1	29.8%
CC(C)N=C1CCCC1C(=S)SSC(=S)C1CCCC1=NC(C)C (stereo not given)	116%
COc1ccc(-n2nc(C(=O)NCC(=O)Nc3nc4cc(OC)ccc4s3)c3ccccc3c2=O)cc1	55.8%
Cc1cc(-c2nnc(/C=C/c3ccc4c(c3)OCO4)o2)n[nH]1	75.8%
COc1ccc(/C(=C\c2cc(OC)c(OC)c(OC)c2)C(=O)Nc2nc3ccc(Cl)cc3s2)cc1	104%
C=CC[C@]1(O)CC[C@H]2[C@@H]3CCc4cc(O)ccc4[C@H]3CC[C@@]21C	99.8%
C/C(=N\NC(=S)Nc1ccccc1)c1ccccn1	48.1%
COc1ccc(NC(=O)/C=C/c2ccc(NC(=O)N3CCCC3)cc2)cn1	111%
CN1CCN(Cc2ccc(NC(=O)c3cnc(F)c(C#Cc4cnc(N)c5ncccc45)c3)cc2C(F)(F)F)CC1	40.7%
CCCCOc1ncnc2nc[nH]c12	111%
COc1ccc(-c2nc(-c3ccccc3OCc3ccccc3OC)nc(C)c2C(C)=O)cc1	86.2%
COc1ccc(-c2[nH]nc(N)c2-c2cc(OC)c(OC)c(OC)c2)cc1	1.36% (active)
COc1ccc(C(=O)c2cc(C)c(OC)c(C)c2)cc1OC(=O)CCl	27%
COc1ccc(-c2oc(=O)ccc2-c2cc(OC)c(OC)c(OC)c2)cc1F	65%
C=C1NC(=O)C(C(C)CC)NC(=O)C2CSCC(NC(=O)CCC(=O)O)C(=O)NC(Cc3ccccc3)C(=O)NC(C)C(=O)NC(CC(C)CC)C(=O)NC(C(=O)NC(Cc3ccccc3)C(=O)N3CCCC3C(=O)N2)C(C)OC(=O)C(CO)NC(=O)C(C(O)COC)N(C)C(=O)C(C(C)C)NC(=O)C(CC(C)CC)NC1=O (stereo not given)	12.3% [6 µM]
Brc1ccccc1Cn1c(-c2cncs2)nc2ccccc21	92%
COc1cc(C2=NOC(c3cc(OC)c(OC)c(OC)c3)C2)ccc1OCCCCOc1cc2c(cc1OC)C(=O)N1CCC[C@H]1C=N2 (stereo not given in full)	-57.4% (active)
Cc1cc(NC(=O)C2c3ccccc3C(=O)N(CC(C)C)C2c2cccs2)no1 (stereo not given)	-45.5% (active)

Structure (SMILES)	growth
CN(C)c1ccc(/C=C(\C#N)c2nc3ccccc3n2C)cc1	61.3%
CC1=NN(c2cccc(S(N)(=O)=O)c2)C(=O)C1	96.1%
COc1cc(C)cc2oc3oc(=O)c(-c4csc(-c5cc6ccccc6oc5=O)n4)cc3c(=O)c12	106%
CCOC(C)(c1ccc(Cl)cc1)C1CCNCC1 (stereo not given)	89.4%
NNC(=O)Cc1ccccc1	102%
OC(c1cc2c(Cl)cc(Cl)cc2c2cc(C(F)(F)F)ccc12)C1CCCCN1 (stereo not given)	-73.5% (active)
C=C(CN1CC=CCC1)[C@@H]1CC[C@]2(C(=O)OC)CC[C@]3(C)[C@H](CC[C@@H]4[C@@]5(C)CC[C@H](OC(C)=O)C(C)(C)[C@@H]5CC[C@]43C)[C@@H]12	108%
Cc1ccc(-c2cnc3sc4ccc(Cl)cc4n23)cc1	105%
COc1ccc2cc(-c3nc(C)c(C(C)=O)c(-c4ccc(C)cc4)n3)ccc2c1	109%
NC(N)=N/N=C\c1cccc(OCc2ccccc2)c1	4.51% (active)
CCc1ccc(Nc2cc(C)c3ccc(O)cc3n2)cc1	-59.8% (active)
CCCCN(CCCC)CCCN=c1nc2c(c(N)n1-c1ccccc1)c(=S)n(-c1ccccc1)c(=S)n2-c1ccccc1	-91.5% (active)
CNCCCNc1ccnc2cc(Cl)ccc12	-78.6% (active)
O=C(c1ccc(C(F)(F)F)c(Cl)c1)N(Cc1ccc(Cl)cc1)c1ccc(-c2cc(C(F)(F)F)[nH]n2)c(O)c1	13.6%
CCCCNCC(O)c1cc2c(Cl)cc(Cl)cc2c2cc(C(F)(F)F)ccc12 (stereo not given)	-72% (active)
CC1=NOCC(=O)N1	116%
COc1ccc2[nH]c(C(=O)OCc3ccc4cccc(O)c4n3)cc2c1	-35.8% (active)
COc1ccc(C2CC(c3ccc(Nc4ccnc5cc(Cl)ccc45)cc3)=NN2c2ccccc2)cc1 (stereo not given)	101%
O=C(Nc1cccc(Cl)c1)Nc1cc(C(F)(F)F)ccc1Cl	13.2%
COc1cccc(NC(=O)c2c(-c3ccccc3)c(-c3ccccc3)n[nH]c2=O)c1	94.4%
